# The list is a sample of the results.
# LmPK act – activators of Leishmania mexicana pyruvate kinase. purified LmPK, Kinase-Glo ATP luminescence, 1 h. AID 1722. Q27686. 290,000 tested, under 10 active. activity change, negative = inhibition, % at 57.5 µM; calls by dose curve
# Target sequence (Q27686 whole entry, looked up): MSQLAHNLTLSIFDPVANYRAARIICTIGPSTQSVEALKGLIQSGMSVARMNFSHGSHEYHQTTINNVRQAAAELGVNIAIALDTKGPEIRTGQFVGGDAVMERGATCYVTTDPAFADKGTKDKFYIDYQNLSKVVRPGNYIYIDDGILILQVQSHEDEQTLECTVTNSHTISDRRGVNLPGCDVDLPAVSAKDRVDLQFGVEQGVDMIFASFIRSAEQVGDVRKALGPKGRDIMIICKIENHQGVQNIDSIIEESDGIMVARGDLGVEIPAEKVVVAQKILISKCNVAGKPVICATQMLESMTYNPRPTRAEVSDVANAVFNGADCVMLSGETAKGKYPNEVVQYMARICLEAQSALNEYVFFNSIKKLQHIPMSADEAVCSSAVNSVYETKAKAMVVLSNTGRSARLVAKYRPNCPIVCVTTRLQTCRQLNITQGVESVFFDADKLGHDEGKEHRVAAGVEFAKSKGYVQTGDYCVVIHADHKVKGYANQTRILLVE
#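 Purified LmPK (0.1 nM) converted ADP (0.1 mM, ~10-fold below Km) plus PEP (0.5 mM, at Km) to ATP over 1 h at room temperature in pH 7.2 imidazole buffer. Generated ATP was read by luciferase luminescence.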
# Starred values were filed as active, the others as inactive.
SMILES,LmPK act
Oc1ccccc1-c1n[nH]c(=S)n1Cc1ccccc1,-56.2
CCOC(=O)C1=C(C)N(c2ccccc2)C(=O)/C1=C\c1ccc(O)c(OC)c1,-81.0
O=C(Nc1ccc2c(c1)OCO2)Oc1ccccc1,-49.3
Fc1ccc(CSc2nc3ccccc3[nH]2)cc1,-61.7
CCOc1cc(/C=C2\N=C(SC)SC2=O)cc([N+](=O)[O-])c1OC(C)=O,-50.0
CNC(=S)N/N=C/c1ccc(-c2cccc(C(=O)O)c2)o1,-49.1
S=c1[nH]nc(-c2ccc(Cl)cc2Cl)n1-c1ccc(Cl)cc1,-32.3
Cc1cc(NC(=O)c2ccc3c(c2)OCCO3)ccc1NC(=O)c1ccco1,-57.7
Cc1ccc(C(=O)Nc2ccc3c(c2)OCO3)cc1,-77.0
c1ccc(-c2nc(-c3ccncc3)no2)cc1,-65.3
CC(=C/c1ccco1)/C=N/N1CCN(c2ccccc2)CC1,-76.1
Oc1cccc2ccc(/C=C/c3cccs3)nc12,-68.7
COc1cccc(-c2nc3ccccc3s2)c1,-79.3
CSc1ccc(/C=N/NC(=O)c2sccc2C)cc1,-51.9
Oc1cccc(/C=N/n2c(C3CCCCC3)n[nH]c2=S)c1,-31.4
Cc1nn(-c2ccccc2)c(C)c1/C=N/Nc1nc2ccccc2[nH]1,-54.4
O=C(/C=C/Nc1ccccc1O)c1ccco1,-36.8
CC(=O)Oc1oc(-c2ccccc2)nc1/C=N/c1ccccn1,-32.3
CCc1ccc(NC(=O)Nc2ccsc2C(=O)OC)cc1,-30.8
c1ccc(OCc2nc3ccccc3[nH]2)cc1,-69.4
Cc1cccc(/C(N)=N/OC(=O)c2ccc(Cl)cc2Cl)c1,-70.3
Cc1csc(NC(=O)c2cc3c(s2)CCC3)n1,-56.1
Oc1ccc(/C=N/Nc2nn3cnnc3c3ccccc23)cc1,-60.4
S=c1nc(-c2ccccc2)[nH]n1-c1ccccc1,-47.2
Cc1oc(-c2nc3ccccc3n2C)cc1C(=O)c1ccccc1,-80.5
SMILES,LmPK act
COc1ccc2nc(Nc3ccccc3)sc2c1,-32.2
CCCCn1c(-c2csc3c2CCC(C)C3)n[nH]c1=S (stereo unspecified),-64.3
CN1CCN(C(=S)NC(=O)c2ccc(Br)cc2)CC1,-35.6
COc1ccccc1-c1noc(-c2ccccc2)n1,-35.3
O=c1c(-c2ccc(F)cc2)coc2cc(O)ccc12,-54.5
S=c1[nH]nc(CCc2ccccc2)n1Cc1ccccc1,-71.2
CCN(C(=O)COC(=O)c1c(C)noc1C)C1CCS(=O)(=O)C1 (stereo unspecified),-35.2
O=C(c1ccccc1)c1ccccc1N1C(=O)C=CC1=O,-71.2
CCc1c(-c2n[nH]c(=S)n2Cc2ccccc2)csc1C,-58.6
Cn1cccc1C(=O)NC(=O)COC(=O)C12CC3CC(CC(O)(C3)C1)C2,-36.9
Cc1cc(C)c(NC(=O)c2c[nH]c(=S)n2-c2ccc(F)cc2)c(C)c1,-30.2
CN(C(=O)COC(=O)c1cccnc1Nc1ccccc1F)C1CCS(=O)(=O)C1 (stereo unspecified),-34.8
O=c1c2c(nc3cc(-c4ccccc4)[nH]n13)CCC2,-33.1
O=C(/C=C/Nc1cccc(F)c1)c1ccco1,-60.7
COc1ccc(-c2cc(=O)c3c(O)c(OC)c(O)cc3o2)cc1,-35.8
Cc1ccc(Cl)cc1NC1=C/C(=N\S(=O)(=O)c2cccs2)c2ccccc2C1=O,-30.0
COc1ccc(C(=O)NNC(=O)c2ccccn2)cc1,-91.0
S=c1[nH]nc(-c2ccco2)n1-c1cccc2ccccc12,-100.6
Cc1ccc(N=Nc2c(O)ccc3n[nH]nc23)cc1,-32.9
Cc1c(/C=C/C(=O)c2ccccc2)cnn1C,-39.3
C=CCn1c(-c2csc3c2CCC(C)C3)n[nH]c1=S (stereo unspecified),-42.2
CCn1c(C)nc2cc(-c3nc4n(n3)Cc3ccccc3-4)ccc21,-68.9
Cc1cccc(NC(=O)c2cccs2)n1,-33.7
CC(=O)Nc1cccc(-c2cn3ccc(C)cc3n2)c1,-50.4
S=c1[nH]nc(C2CCCCC2)n1/N=C/c1c(Cl)cccc1Cl,-39.9
SMILES,LmPK act
CC(C)C(c1nnnn1Cc1ccc(F)cc1)N1CCN(c2ccc(O)cc2)CC1 (stereo unspecified),-41.6
CC(C)Cn1c(-c2csc3ccccc23)n[nH]c1=S,-85.7
COc1ccc(C2=NN(S(C)(=O)=O)C(c3cccs3)C2)cc1 (stereo unspecified),-36.4
O=C(/C=C/c1ccc2c(c1)OCO2)c1ccc(F)cc1,-31.7
COCCn1c(/C=C/c2ccccc2)nc2ccccc21,-58.9
O=C1NC(=S)S/C1=C/c1ccc(N2CCOCC2)o1,-34.6
Cc1ccnc(NC(=O)c2ccc(Br)s2)c1,-32.0
COc1ccc2c(c1)CC/C(=C/c1ccco1)C2=O,-48.7
COc1cccc(C(=O)Nc2nc(C)cs2)c1,-40.3
CCN(CC)c1ccc2c(-c3ccc(S(=O)(=O)O)cc3S(=O)(=O)[O-])c3ccc(=[N+](CC)CC)cc-3oc2c1,-35.6
S=c1[nH]nc(-c2cc(-c3ccco3)[nH]n2)n1-c1ccccc1,-79.6
N/C(=N\N=C\c1cccc(O)c1)c1nonc1N,-91.4
CC(c1ccc(F)cc1)n1c(-c2cccs2)n[nH]c1=S (stereo unspecified),-31.3
Cc1cc(O)c(N)c(C)c1Cl,-18.8
COc1ccccc1-n1c(-c2ccccc2)c[nH]c1=S,-93.7
O=C(O)c1ccc(/C=N/N2CCN(C3c4ccccc4-c4ccccc43)CC2)cc1,-64.5
